Where “and” joins values, the source holds several entries; their conditions need not be identical. Equal values may be shown once. Inconclusive results are not listed. Calls of active or inactive are those of the source. Unless noted, calls follow the shape of the dose curve; as a rule, active = well fitted curve in the direction sought with a large enough effect; inconclusive = small, poorly fitted or top-dose-only effect, or another doubt; inactive = no such curve, though single readings can be large; an effect the other way counts as inactive or inconclusive.
Key:
[1] = qHTS assay for small molecule agonists of retinoid X receptor alpha signaling (AID 588544; calls by dose curve;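 as to activation: 0% = DMSO basal wells and 100% = reference agonist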); conditions: HEK293T RXRa-UAS-bla, beta-lactamase reporter, 18 h; 530 nm emission
[2] = biological target: Retinoic acid receptor RXR-alpha (Homo sapiens) (UniProt P19793); assay: as above; conditions: HEK293T RXRa-UAS-bla, beta-lactamase reporter, 18 h; series mostly up to 76.7 µM
Sequence of Retinoic acid receptor RXR-alpha (Homo sapiens) (P19793 whole entry, looked up): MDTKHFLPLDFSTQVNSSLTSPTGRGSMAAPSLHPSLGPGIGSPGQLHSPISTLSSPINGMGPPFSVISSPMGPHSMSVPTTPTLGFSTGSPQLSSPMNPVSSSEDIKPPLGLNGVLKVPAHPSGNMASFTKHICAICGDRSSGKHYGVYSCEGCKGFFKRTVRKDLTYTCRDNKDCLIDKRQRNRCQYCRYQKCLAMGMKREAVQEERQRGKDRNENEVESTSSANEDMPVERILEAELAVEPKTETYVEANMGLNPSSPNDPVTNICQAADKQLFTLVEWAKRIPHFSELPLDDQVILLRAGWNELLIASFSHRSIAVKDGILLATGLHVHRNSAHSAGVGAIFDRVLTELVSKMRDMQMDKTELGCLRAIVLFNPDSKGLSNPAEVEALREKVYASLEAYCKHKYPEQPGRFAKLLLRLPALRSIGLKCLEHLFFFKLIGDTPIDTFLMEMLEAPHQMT

[3] = biological target: Thyroid hormone receptor beta (Homo sapiens) (UniProt P10828); assay: qHTS assay for small molecule agonists of thyroid hormone receptor beta signaling (AID 588545; calls by dose curve); conditions: TR-UAS-bla GripTite HEK 293, beta-lactamase ratio, agonist mode, 18 h, percent of T3 response, DMSO as zero; series mostly up to 76.7 µM
Sequence of Thyroid hormone receptor beta (Homo sapiens) (P10828 whole entry, looked up): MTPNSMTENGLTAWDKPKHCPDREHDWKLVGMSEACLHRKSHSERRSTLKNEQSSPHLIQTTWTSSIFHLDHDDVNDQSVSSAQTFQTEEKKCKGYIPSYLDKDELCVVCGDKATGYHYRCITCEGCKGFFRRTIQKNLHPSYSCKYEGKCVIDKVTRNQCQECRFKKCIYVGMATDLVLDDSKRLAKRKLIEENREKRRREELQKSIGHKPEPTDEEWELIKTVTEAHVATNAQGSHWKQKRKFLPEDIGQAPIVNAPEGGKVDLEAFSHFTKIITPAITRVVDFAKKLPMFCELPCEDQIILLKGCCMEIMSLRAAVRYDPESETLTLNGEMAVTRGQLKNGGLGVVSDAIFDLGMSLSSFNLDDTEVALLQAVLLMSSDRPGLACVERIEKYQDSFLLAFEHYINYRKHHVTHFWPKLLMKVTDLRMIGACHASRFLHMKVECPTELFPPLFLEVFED
Outline: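 In this cell-based screen, titrated compounds act on HEK 293 cells held in medium with 2% charcoal/dextran FBS, NEAA and pyruvate for 18 hrs at 37 C. Responses are expressed relative to T3 (10 nM) as 100% and basal DMSO as 0%.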

[4] = qHTS assay for small molecule antagonists of retinoid X receptor alpha signaling (AID 588546; active = well fitted inhibition curve with a large enough effect in the signal ratio, with a control signal flat, not every such curve was filed as active; the % refers to the signal ratio;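 also: cells stimulated with 9-cis-retinoic acid as agonist; % is scaled to controls: 0 for no effect and ±100 for the full control effect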); conditions: HEK293T RXRa-UAS-bla, beta-lactamase ratio, antagonist mode; measured here: W530 green channel, cytotoxicity proxy
Outline: (§1)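 Beta-lactamase reporter inhibition, read as CCF4 fluorescence ratio (ex 405, em 460/530 nm) after 2 h at RT. HEK293T UAS-bla cells, 2500/well, were stimulated with 9-cis-RA at 500 or 100 nM final alongside test compound for 18 h at 37 C.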

[5] = biological target: Retinoic acid receptor RXR-alpha (Homo sapiens) (UniProt P19793); assay: as above; conditions: HEK293T RXRa-UAS-bla, beta-lactamase ratio, antagonist mode
Outline: as §1

[6] = biological target: Thyroid hormone receptor beta (Homo sapiens) (UniProt P10828); assay: qHTS assay for small molecule antagonists of thyroid hormone receptor beta signaling (AID 588547; active = well fitted inhibition curve with a large enough effect in the signal ratio, with a control signal flat, not every such curve was filed as active; the % refers to the signal ratio;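 also: cells stimulated with 0.4 nM T3 agonist during compound exposure; % is scaled to controls: 0 for no effect and ±100 for the full control effect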); conditions: TR-UAS-bla HEK293, beta-lactamase ratio, antagonist mode, 18 h
Outline: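 TR-UAS-bla GripTite HEK293 cells in 2% charcoal/dextran FBS medium were preincubated 4 h at 37 C, given compound (0.59 nM to 92 uM) plus 0.4 nM T3 (final) for 18 h, then CCF4 for 2 h at RT; Hill fit gave IC50.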

[7] = biological target: Voltage-gated inwardly rectifying potassium channel KCNH2 (Homo sapiens) (UniProt Q12809); assay: qHTS Assay for Small Molecule Inhibitors of the Human hERG Channel Activity (AID 588834); conditions: U2OS BacMam hERG, FluxOR thallium flux fluorescence; series mostly up to 92.2 µM;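 also: top concentration of the series differs between compounds; % is scaled to controls: 0 for no effect and ±100 for the full control effect; lower thallium flux fluorescence means stronger hERG block; nearly all actives have a fitted effect of over 50% in size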
Sequence of Voltage-gated inwardly rectifying potassium channel KCNH2 (Homo sapiens) (Q12809 whole entry, looked up): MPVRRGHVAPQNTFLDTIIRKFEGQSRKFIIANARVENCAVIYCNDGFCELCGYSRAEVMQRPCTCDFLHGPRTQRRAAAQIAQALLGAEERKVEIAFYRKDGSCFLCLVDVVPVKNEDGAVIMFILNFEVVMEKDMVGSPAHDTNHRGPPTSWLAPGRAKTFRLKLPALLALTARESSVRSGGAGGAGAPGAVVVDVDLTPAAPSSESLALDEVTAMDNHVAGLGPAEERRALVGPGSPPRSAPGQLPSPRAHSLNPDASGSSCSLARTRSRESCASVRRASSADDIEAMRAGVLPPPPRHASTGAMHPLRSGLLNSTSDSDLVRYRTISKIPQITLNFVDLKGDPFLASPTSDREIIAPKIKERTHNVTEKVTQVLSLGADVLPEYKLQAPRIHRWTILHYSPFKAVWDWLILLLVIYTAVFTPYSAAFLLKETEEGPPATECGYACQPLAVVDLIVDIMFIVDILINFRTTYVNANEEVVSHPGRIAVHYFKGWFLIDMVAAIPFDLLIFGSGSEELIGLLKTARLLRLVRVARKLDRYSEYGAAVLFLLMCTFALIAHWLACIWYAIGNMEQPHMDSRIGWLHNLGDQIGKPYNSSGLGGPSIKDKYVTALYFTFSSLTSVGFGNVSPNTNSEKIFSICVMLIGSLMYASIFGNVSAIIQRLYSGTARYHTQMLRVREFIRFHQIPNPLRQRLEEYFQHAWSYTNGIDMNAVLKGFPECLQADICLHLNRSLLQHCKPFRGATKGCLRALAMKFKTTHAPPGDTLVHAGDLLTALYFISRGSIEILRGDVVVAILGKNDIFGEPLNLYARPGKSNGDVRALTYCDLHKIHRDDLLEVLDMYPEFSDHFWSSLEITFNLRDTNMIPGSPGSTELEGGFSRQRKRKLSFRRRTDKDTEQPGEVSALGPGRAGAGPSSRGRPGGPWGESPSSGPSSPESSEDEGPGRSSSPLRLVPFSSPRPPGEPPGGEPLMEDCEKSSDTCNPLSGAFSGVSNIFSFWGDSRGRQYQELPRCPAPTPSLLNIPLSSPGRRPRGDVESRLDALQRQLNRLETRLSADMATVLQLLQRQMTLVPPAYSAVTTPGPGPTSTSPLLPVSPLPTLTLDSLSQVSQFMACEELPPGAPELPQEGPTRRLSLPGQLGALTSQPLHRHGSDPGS
Outline: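 Concentration-response qHTS measuring drop in thallium-sensitive dye signal. U2OS cells carrying BacMam hERG; compound exposure ~10 min, then stimulation buffer and 2 min read at 1 sec intervals.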

[8] = qHTS assay for small molecule agonists of the antioxidant response element (ARE) signaling pathway (AID 651741; active = well fitted activation curve with a large enough effect in the signal ratio; the % refers to the signal ratio; also: % of control where 0% means no effect); conditions: HepG2 ARE-bla reporter, beta-lactamase FRET ratio, 16 h; series mostly up to 96 µM
Outline: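 ARE-bla HepG2 cells (beta-lactamase reporter under ARE control) were plated at 2,000 cells/well, preincubated 5 h at 37 C/5% CO2, then treated with DMSO-dissolved compounds for 16 h at 37 C; LiveBLAzer B/G FRET substrate added, fluorescence read after 2 h at room temperature.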

[9] = qHTS assay for small molecule activators of the p53 signaling pathway (AID 651743; active = well fitted activation curve with a large enough effect in the signal ratio, not every such curve was filed as active; the % refers to the signal ratio; also: % of control where 0% means no effect); conditions: HCT-116 p53RE-bla, beta-lactamase FRET ratio, 16 h; stronger effect = higher value
Outline: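 p53RE-bla HCT-116 cells with a stably integrated beta-lactamase reporter under p53 response elements were plated, rested 5 hours at 37 C/5% CO2, then exposed to compounds in DMSO for 16 hours at 37 C. LiveBLAzer B/G FRET substrate was read after 2 hours at room temperature.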

[10] = qHTS assay for small molecule disruptors of the mitochondrial membrane potential - 1 hr assay (AID 651754; calls by dose curve; also: % is scaled to controls: 0 for no effect and ±100 for the full control effect; nearly all actives have a fitted effect of over 35% in size); conditions: series mostly up to 92.2 µM
Outline: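 HepG2 cells, attached overnight at 37C, were exposed to compound or DMSO vehicle for 1 hr at 37C, 5% CO2, then stained with Mito-MPS dye for 30 min. Red aggregate versus green monomer fluorescence reports membrane potential.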

[11] = qHTS assay for small molecule disruptors of the mitochondrial membrane potential - 5 hr assay (AID 651755; calls by dose curve; also: % is scaled to controls: 0 for no effect and ±100 for the full control effect; nearly all actives have a fitted effect of over 40% in size); conditions: JC-1-type ratio dye; series mostly up to 92.2 µM
Outline: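 HepG2 cells, attached overnight at 37C, were exposed to compound or DMSO for 5 hr at 37C, 5% CO2. Mito-MPS dye was then added for 30 min, and fluorescence read at 490/535 nm (monomers) and 540/590 nm (aggregates).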

[12] = biological target: Tumor necrosis factor (Homo sapiens) (UniProt P01375); assay: qHTS assay to identify small molecules that stimulate Tumor Necrosis Factor-alpha (TNF-alpha) secretion (AID 651757; active = well fitted curve in the direction sought with a large enough effect in the signal ratio; the % refers to the signal ratio; also: 0% is about no effect); conditions: Human cells, HTRF 665/615 ratio; series mostly up to 92.2 µM
Sequence of Tumor necrosis factor (Homo sapiens) (P01375 whole entry, looked up): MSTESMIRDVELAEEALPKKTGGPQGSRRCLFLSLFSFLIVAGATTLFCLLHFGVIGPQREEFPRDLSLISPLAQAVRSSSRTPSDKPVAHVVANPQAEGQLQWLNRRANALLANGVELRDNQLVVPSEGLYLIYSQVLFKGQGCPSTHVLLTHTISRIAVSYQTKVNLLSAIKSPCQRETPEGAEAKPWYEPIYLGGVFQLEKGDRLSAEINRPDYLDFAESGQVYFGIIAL
Outline: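 THP-1 cells were exposed to compounds for 17 hrs at 37 C, after which secreted TNF-alpha was measured by homogeneous HTRF (TR-FRET) using cryptate- and XL665-labeled anti-TNF-alpha antibodies, read after 3 hr at room temperature.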

[13] = qHTS assay for environmental chemicals that activate the Aryl hydrocarbon Receptor (AhR) signaling pathway (AID 651777); conditions: 1A2-DRE human hepatoma cells, luciferase, 24 h; activation: stronger effect = higher value; also: % of control where 0% means no effect; nearly all actives have a fitted effect of over 15% in size
Outline: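 Human hepatoma 1A2-DRE cells, stably carrying a dioxin response element and CYP1A2 promoter driving luciferase, were exposed to compounds for 24 hr at 37 C and 5% CO2. Luciferase signal was then read after 30 min One-Glo at room temperature.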

[14] = biological target: Nuclear receptor ROR-gamma (Homo sapiens) (UniProt P51449); assay: qHTS assay for small molecule antagonists of the retinoid-related orphan receptor gamma (ROR-gamma) signaling pathway (AID 651802); conditions: ROR-gamma antagonist cell reporter assay; series mostly up to 92.2 µM; also: % is scaled to controls: 0 for no effect and ±100 for the full control effect; nearly all actives have a fitted effect of over 60% in size
Sequence of Nuclear receptor ROR-gamma (Homo sapiens) (P51449 whole entry, looked up): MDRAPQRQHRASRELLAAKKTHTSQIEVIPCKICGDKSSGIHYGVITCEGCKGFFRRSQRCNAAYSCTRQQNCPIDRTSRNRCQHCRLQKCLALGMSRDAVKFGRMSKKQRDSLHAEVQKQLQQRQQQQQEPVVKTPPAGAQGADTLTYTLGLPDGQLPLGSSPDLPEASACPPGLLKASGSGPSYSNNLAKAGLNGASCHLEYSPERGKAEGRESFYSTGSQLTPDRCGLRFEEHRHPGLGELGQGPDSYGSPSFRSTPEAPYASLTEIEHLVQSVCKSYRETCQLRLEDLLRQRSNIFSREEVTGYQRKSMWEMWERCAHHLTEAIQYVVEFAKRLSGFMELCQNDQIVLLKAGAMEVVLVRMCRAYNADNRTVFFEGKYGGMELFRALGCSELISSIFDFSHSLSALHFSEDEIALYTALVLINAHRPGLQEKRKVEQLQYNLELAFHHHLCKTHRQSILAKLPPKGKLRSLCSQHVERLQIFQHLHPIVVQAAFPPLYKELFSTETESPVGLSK
Outline: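 CHO cells carrying TET-inducible ROR-gamma and an ROR response element–luciferase reporter were exposed to compound, then induced with doxycycline. After 16hr at 37C, luminescence was read; lower signal indicates antagonism.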

[15] = qHTS assay for small molecule antagonists of the retinoid-related orphan receptor gamma (ROR-gamma) signaling pathway - cell viability counter screen (AID 720652; active = well fitted curve in the direction sought with a large enough effect in the repeat runs; an effect the other way counts as inactive or inconclusive;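 also: compound exposure lasted 16 hr before ATP read; % is scaled to controls: 0 for no effect and ±100 for the full control effect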); conditions: RORgamma reporter cell line viability counter screen; series mostly up to 92.2 µM
Outline: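 Counter screen in CHO cells carrying TET-inducible ROR-gamma and an ROR response element-luciferase reporter; cells plated 5 hr, compound pinned, doxycycline added, then 16 hr at 37 C. Viability read as intracellular ATP by CellTiter-Glo luminescence.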

[16] = qHTS assay for small molecule agonists of the antioxidant response element (ARE) signaling pathway measured by Nrf2-dependant transcriptional activity - cell viability counter screen (AID 720653; active = well fitted curve in the direction sought with a large enough effect in the repeat runs; an effect the other way counts as inactive or inconclusive; also: % is scaled to controls: 0 for no effect and ±100 for the full control effect); conditions: ARE-bla HepG2 viability, CellTiter-Glo ATP luminescence, 16 h; stronger effect = lower value
Outline: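 ARE-bla HepG2 cells (2,000/well) rested 5 hrs at 37C/5% CO2, then exposed to compounds in DMSO for 16 hrs. Viability was read in the same wells as intracellular ATP by luminescence, 30 min at room temperature after reagent addition.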

[17] = qHTS assay for small molecule activators of the nuclear factor-kappa B (NF-kB) signaling pathway (AID 651749; active = well fitted activation curve with a large enough effect in the signal ratio; the % refers to the signal ratio; also: % of control where 0% means no effect); conditions: NF-kB-bla ME-180 cells, beta-lactamase FRET ratio, 16 h; stronger effect = higher value
Outline: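 ME-180 cells stably carrying a beta-lactamase reporter under an NF-kB response element were exposed to compound or DMSO vehicle for 16 hr at 37C, 5% CO2. Pathway activation was read by FRET, since reporter expression disrupts FRET.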

[18] = qHTS assay to identify small molecules that stimulate interleukin-8 (IL-8) secretion (AID 651758; active = well fitted activation curve with a large enough effect in the signal ratio; the % refers to the signal ratio; also: 0% is about no effect); conditions: HTRF ratio (665/615); series mostly up to 92.2 µM
Outline: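 THP-1, 2000 cells/well; cpd 16 h, 37 C; add cryptate + XL665 anti-IL-8 Abs; RT 1-3 h; TR-FRET read.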

[19] = biological target: Peroxisome proliferator-activated receptor alpha (Homo sapiens) (UniProt Q07869); assay: qHTS assay for small molecule agonists of the peroxisome proliferator-activated receptor alpha (PPARalpha) signaling pathway (AID 651778); conditions: PathHunter PPARalpha complementation, chemiluminescence, 6 h; stronger effect = higher value; also: % of control where 0% means no effect
Sequence of Peroxisome proliferator-activated receptor alpha (Homo sapiens) (Q07869 whole entry, looked up): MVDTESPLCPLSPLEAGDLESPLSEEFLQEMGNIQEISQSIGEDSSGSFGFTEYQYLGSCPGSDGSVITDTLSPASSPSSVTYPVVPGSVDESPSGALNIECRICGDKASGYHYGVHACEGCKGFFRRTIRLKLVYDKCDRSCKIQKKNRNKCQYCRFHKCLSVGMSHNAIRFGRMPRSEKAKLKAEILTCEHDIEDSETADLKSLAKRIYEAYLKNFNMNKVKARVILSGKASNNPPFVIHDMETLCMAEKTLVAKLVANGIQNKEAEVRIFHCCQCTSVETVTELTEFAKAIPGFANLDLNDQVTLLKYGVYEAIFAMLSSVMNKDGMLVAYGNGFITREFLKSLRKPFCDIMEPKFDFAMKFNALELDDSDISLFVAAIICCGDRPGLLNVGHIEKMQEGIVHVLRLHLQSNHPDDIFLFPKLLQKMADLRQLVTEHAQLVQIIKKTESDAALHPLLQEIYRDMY
Outline: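 Cells plated at 2,000/well and held overnight at 37 C, 5% CO2, then compound added by pin tool for 6 hr; after PathHunter detection reagent and 60 min at room temperature, chemiluminescence from enzyme complementation was read.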

[20] = qHTS assay for small molecule agonists of the antioxidant response element (ARE) signaling pathway measured by Nrf2-dependant transcriptional activity (AID 720636; active = well fitted curve in the direction sought with a large enough effect in the repeat runs; an effect the other way counts as inactive or inconclusive; also: % of control where 0% means no effect); conditions: ARE-luc HepG2, Nrf2 luciferase reporter, 16 h; series mostly up to 92.4 µM
Outline: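 ARE-luc HepG2 cells carrying an Nrf2-responsive luciferase reporter were plated in medium with 1% dialyzed FBS, left 6 hr at 37 C to attach, then exposed to compound for 16 hr. Luciferase luminescence was read after ONE-Glo addition.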

NS(=O)(=O)O
1.78%: max response [4]
0.843%: max response [1]
inactive: outcome [2] | outcome [3] | max response [5] 17% | activity change % (negative = inhibition) [6] -4.41% | Potency [7] | Potency [8] | activation [9] -0.9% | Potency [10] | Potency [11] | Potency [12] | activation [13] 0.965% | Potency [14] | Potency [15] | max response [16] 3.57%

CCOC(=O)OCC
-14.7%: max response [1]
inactive: outcome [2] | outcome [3] | max response [5] -0.211% | activity change % (negative = inhibition) [6] 5.41% | Potency [7] | Potency [8] | activation [17] -0.0369% | Potency [12] | Potency [18] | activation [13] 0.303% | max response [19] 3.76% | outcome [20] | Potency [15] | max response [16] 2.96%
10.9%: max response [4]

FC(F)(F)c1cccc(Cl)c1
-1.24%: max response [1]
inactive: outcome [2] | outcome [3] | max response [5] 6.29% | activity change % (negative = inhibition) [6] -4.74% | Potency [7] | Potency [8] | activation [9] -1.63% | Potency [10] | Potency [11] | Potency [12] | activation [13] -0.497% | max response [19] -9.21% | Potency [14] | outcome [20] | Potency [15] | max response [16] -9.33%
3.78%: max response [4]

ClCCl
inactive: outcome [2] | outcome [3] | max response [5] 5.83% | activity change % (negative = inhibition) [6] 0.0464% | Potency [7] | Potency [8] | activation [9] -4.34% | Potency [10] | Potency [11] | Potency [12] | max response [19] -6.14% | Potency [14] | outcome [20] | Potency [15] | max response [16] 8.53%
-5.75%: max response [1]
3.57%: max response [4]

Cc1nc2ccc(Cl)cc2[nH]1
-9.52%: max response [4]
inactive: outcome [2] | outcome [3] | max response [5] -12.1% | activity change % (negative = inhibition) [6] 9.04% | Potency [7] | Potency [8] | activation [9] -1.34% | Potency [11] | Potency [12] | activation [13] 3.58% | max response [19] -1.28% | Potency [14] | outcome [20] | Potency [15]
-24.2%: max response [1]

Cc1cccc(C)c1[N+](=O)[O-]
inactive: outcome [2] | outcome [3] | max response [5] -16.7% and -18.1% | activity change % (negative = inhibition) [6] 3.5% and -3.75% | Potency [7] | Potency [8] | Potency [10] | Potency [11] | Potency [12] | Potency [18] | activation [13] -1.35% and 15.8% | max response [19] 0.937% and 0.387% | Potency [14] | outcome [20] | Potency [15] | max response [16] -4.95% and -2.18%
3.43% and -1.96%: max response [4]
18.2% and 6.02%: max response [1]
